Source: PubChem BioAssay AID1159580 (chemical genetic matrix, 2015)
Several values for one entry are separate records, joined by “and”; a condition that tells them apart may be missing. Identical values can stand only once. Out of some 5,500 compounds screened, about 2,000 (36%) were called active. Another 18% or so got no clear call; they are omitted. Rule as the data show it: active = normalized growth mostly below about 0.91 (no sharp cut-off); inconclusive = no clear call, values can overlap the other calls; inactive = mostly above about 0.92. The list shows a part of the results.

Test: chemical genetic growth profiling, strain panel (AID 1159580);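 also: tested at 20 µM; growth read once vehicle control cultures reached saturation at 30 °C; 1 = growth at the plate median or of vehicle wells; lower values mean less growth of the strain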
Conditions: S. cerevisiae deletion strains, growth OD

Measured: normalized growth

O=C(O)c1cc(O)c(O)c(O)c1
inactive: locus YAL021C, strain ccr4, hits give low values 1.05 | locus YAL026C, strain drs2, hits give low values 1.03 | locus YAL030W, strain snc1, hits give low values 1.02 | locus YBL061C, strain skt5, hits give low values 1.03 | locus YBR009C, strain hhf1, hits give low values 1.02 | locus YBR021W, strain FUR4, hits give low values 1.03 | locus YBR023C, strain chs3, hits give low values 1.04 | locus YBR171W, strain sec66, hits give low values 1.03 | locus YBR229C, strain ROT2, hits give low values 1.03 | locus YBR231C, strain swc5, hits give low values 1.01 | locus YBR279W, strain paf1, hits give low values 1.02 | locus YCL011C, strain gbp2, hits give low values 1.02 | locus YCL016C, strain dcc1, hits give low values 1.04 | locus YCL029C, strain bik1, hits give low values 1.07 | locus YCL069W, strain vba3, hits give low values 1.01 | locus YCR088W, strain abp1, hits give low values 1.02 | locus YDL005C, strain med2, hits give low values 1.02 | locus YDL035C, strain GPR1, hits give low values 1.07 | locus YDL040C, strain nat1, hits give low values 1.02 | locus YDL074C, strain BRE1, hits give low values 1.14 | locus YDL101C, strain DUN1, hits give low values 1.03 | locus YDL185W, strain tfp1, hits give low values 1.03 | locus YDL192W, strain arf1, hits give low values 1.03 | locus YDR001C, strain nth1, hits give low values 1.01 | locus YDR069C, strain doa4, hits give low values 1.01 | locus YDR101C, strain arx1, hits give low values 0.996 | locus YDR137W, strain rgp1, hits give low values 1.13 | locus YDR150W, strain NUM1, hits give low values 1.03 | locus YDR159W, strain sac3, hits give low values 0.987 | locus YDR162C, strain NBP2, hits give low values 1.04 | locus YDR195W, strain ref2 0.996 | locus YDR297W, strain sur2, hits give low values 1.02 | locus YDR318W, strain mcm21, hits give low values 1.04 | locus YDR334W, strain swr1, hits give low values 1.04 | locus YDR335W, strain msn5, hits give low values 1.02 | locus YDR388W, hits give low values 1.02 | locus YDR392W, strain spt3, hits give low values 0.993 | locus YDR502C, strain sam2, hits give low values 1.04 | locus YEL003W, strain gim4, hits give low values 0.996 | locus YEL037C, strain rad23, hits give low values 1.02 | locus YEL061C, strain CIN8 (second series), hits give low values 1.02 | locus YEL061C, strain CIN8, hits give low values 1.03 | locus YER015W, strain faa2, hits give low values 1 | locus YER016W, strain bim1, hits give low values 1.04 | locus YER110C, hits give low values 1.02 | locus YER111C, strain swi4, hits give low values 1.02 | locus YER155C, strain BEM2 (second series), hits give low values 1.08 | locus YER155C, strain BEM2, hits give low values 1.03 | locus YER167W, strain BCK2, hits give low values 1.03 | locus YFR010W, strain ubp6, hits give low values 0.998 | locus YGL078C, strain dbp3, hits give low values 1.03 | locus YGL086W, strain mad1, hits give low values 1.03 | locus YGL167C, strain pmr1, hits give low values 1.02 | locus YGL173C, strain kem1, hits give low values 0.994 | locus YGL227W, strain vid30, hits give low values 1.02 | locus YGL240W, strain doc1, hits give low values 1.01 | locus YGL248W, strain PDE1, hits give low values 1.08 | locus YGL253W, strain hxk2, hits give low values 1.03 | locus YGR078C, strain PAC10, hits give low values 1.04 | locus YGR135W, strain pre9, hits give low values 1.07 | locus YGR252W, strain gcn5, hits give low values 1.07 | locus YHR013C, strain ard1, hits give low values 1.04 | locus YHR027C, strain rpn1, hits give low values 1.01 | locus YHR030C, strain SLT2, hits give low values 0.966 | locus YHR079C, strain IRE1 (second series), hits give low values 1.03 | locus YHR079C, strain IRE1, hits give low values 0.969 | locus YHR094C, strain hxt1, hits give low values 1.02 | locus YHR129C, strain ARP1, hits give low values 1.05 | locus YHR142W, strain chs7, hits give low values 1.03 | locus YHR200W, strain rpn10, hits give low values 1.02 | locus YIL066C, strain RNR3, hits give low values 1.05 | locus YIL073C, strain SPO22, hits give low values 1.23 | locus YIL125W, strain kgd1, hits give low values 1.02 | locus YIR030C, strain dcg1, hits give low values 1.05 | locus YJL092W, strain hpr5, hits give low values 1.03 | locus YJL095W, strain BCK1 (second series), hits give low values 1.03 | locus YJL095W, strain BCK1, hits give low values 1.12 and 0.981 | locus YJL115W, strain asf1, hits give low values 1.02 | locus YJL129C, strain trk1, hits give low values 1.08 | locus YJL134W, strain LCB3, hits give low values 1.03 | locus YJL154C, strain vps35, hits give low values 1.03 | locus YJL164C, strain tpk1, hits give low values 1.01 | locus YJL166W, strain qcr8, hits give low values 1.04 | locus YJL168C, strain set2, hits give low values 1.02 | locus YJL187C, strain SWE1 (second series), hits give low values 1.07
